We go through seven molecules from ChEMBL document CHEMBL1961873, “Compounds: GSK PKIS; Assays: Nanosyn kinase panel” (2012).

Test [1] concerns the target T1, 3-phosphoinositide-dependent protein kinase 1 (Homo sapiens) (UniProt O15530).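 Further: values are mean inhibition of PDK1.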
T1 sequence (whole entry): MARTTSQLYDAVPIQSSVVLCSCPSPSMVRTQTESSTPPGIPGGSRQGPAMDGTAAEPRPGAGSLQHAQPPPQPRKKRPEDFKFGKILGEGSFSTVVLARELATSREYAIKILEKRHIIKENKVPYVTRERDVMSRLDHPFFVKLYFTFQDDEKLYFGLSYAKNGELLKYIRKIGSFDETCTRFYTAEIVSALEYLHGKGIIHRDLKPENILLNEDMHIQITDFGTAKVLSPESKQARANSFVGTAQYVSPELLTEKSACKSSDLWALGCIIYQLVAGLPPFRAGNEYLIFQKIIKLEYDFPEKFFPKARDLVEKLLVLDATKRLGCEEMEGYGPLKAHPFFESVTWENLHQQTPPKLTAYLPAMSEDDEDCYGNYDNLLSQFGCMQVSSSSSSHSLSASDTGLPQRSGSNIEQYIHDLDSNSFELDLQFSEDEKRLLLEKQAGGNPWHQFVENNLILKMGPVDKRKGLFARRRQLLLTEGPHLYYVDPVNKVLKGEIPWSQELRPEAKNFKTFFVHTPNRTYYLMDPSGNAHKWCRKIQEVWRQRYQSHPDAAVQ
Particulars: at 0.1 µM.

In test [2] the target is cAMP-dependent protein kinase catalytic subunit alpha (Homo sapiens) (UniProt P17612). Conditions: at 0.1 µM.
Test [3] shares this target. Particulars: at 1 µM.
In test [4] the target is Protein kinase C alpha type (Homo sapiens) (UniProt P17252). Conditions: at 0.1 µM.
The target is the same in test [5]. Conditions: at 1 µM.
In test [6] the target is Protein kinase C beta type (Homo sapiens) (UniProt P05771). Particulars: at 0.1 µM.
Protein kinase C beta type (Homo sapiens), sequence (P05771 2-671 limits assumed): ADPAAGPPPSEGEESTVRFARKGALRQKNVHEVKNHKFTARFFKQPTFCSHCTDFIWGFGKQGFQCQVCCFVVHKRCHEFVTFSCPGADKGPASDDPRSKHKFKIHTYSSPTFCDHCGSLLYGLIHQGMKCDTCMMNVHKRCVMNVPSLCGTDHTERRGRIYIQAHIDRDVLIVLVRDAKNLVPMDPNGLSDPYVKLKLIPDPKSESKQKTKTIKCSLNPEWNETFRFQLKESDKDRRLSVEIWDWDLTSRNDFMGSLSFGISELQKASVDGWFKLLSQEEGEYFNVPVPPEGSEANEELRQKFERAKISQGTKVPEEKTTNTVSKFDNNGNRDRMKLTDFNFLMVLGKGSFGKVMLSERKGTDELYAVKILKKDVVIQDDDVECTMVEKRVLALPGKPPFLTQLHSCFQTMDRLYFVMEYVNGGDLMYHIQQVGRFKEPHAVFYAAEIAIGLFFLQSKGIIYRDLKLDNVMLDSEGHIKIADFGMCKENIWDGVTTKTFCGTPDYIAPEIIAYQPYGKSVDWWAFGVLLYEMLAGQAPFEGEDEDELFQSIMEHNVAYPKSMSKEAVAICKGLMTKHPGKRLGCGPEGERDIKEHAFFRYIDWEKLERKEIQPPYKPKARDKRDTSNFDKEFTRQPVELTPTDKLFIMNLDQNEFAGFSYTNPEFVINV
The target is the same in test [7]. Particulars: at 1 µM.
In test [8] the target is Protein kinase C eta type (Homo sapiens) (UniProt P24723). Conditions: at 0.1 µM.
Protein kinase C eta type (Homo sapiens), sequence (P24723 whole entry): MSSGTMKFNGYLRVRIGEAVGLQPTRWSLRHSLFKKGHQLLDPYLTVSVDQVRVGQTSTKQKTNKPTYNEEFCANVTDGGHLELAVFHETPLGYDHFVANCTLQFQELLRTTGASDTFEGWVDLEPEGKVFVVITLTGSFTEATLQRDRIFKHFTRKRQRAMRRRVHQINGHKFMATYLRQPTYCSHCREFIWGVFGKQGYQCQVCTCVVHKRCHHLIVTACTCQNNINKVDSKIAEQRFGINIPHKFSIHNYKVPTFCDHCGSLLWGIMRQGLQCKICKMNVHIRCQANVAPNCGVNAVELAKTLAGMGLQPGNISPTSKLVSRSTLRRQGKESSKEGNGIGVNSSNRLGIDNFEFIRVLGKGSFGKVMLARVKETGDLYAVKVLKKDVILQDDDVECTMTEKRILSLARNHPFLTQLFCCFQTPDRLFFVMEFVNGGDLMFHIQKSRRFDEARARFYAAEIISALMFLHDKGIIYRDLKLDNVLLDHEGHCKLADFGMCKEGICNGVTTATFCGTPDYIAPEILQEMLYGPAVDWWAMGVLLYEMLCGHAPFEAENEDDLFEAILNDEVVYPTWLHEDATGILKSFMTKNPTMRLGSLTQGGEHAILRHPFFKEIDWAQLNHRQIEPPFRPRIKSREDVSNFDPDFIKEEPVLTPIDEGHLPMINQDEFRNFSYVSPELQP
Test [9] has the same target. Particulars: at 1 µM.
Test [10] addresses Protein kinase C gamma type (Homo sapiens) (UniProt P05129). Conditions: at 0.1 µM.
Test [11] shares this target. Particulars: at 1 µM.
Test [12] has as its target T2, Protein kinase C iota type (Homo sapiens) (UniProt P41743).
T2 sequence (whole entry): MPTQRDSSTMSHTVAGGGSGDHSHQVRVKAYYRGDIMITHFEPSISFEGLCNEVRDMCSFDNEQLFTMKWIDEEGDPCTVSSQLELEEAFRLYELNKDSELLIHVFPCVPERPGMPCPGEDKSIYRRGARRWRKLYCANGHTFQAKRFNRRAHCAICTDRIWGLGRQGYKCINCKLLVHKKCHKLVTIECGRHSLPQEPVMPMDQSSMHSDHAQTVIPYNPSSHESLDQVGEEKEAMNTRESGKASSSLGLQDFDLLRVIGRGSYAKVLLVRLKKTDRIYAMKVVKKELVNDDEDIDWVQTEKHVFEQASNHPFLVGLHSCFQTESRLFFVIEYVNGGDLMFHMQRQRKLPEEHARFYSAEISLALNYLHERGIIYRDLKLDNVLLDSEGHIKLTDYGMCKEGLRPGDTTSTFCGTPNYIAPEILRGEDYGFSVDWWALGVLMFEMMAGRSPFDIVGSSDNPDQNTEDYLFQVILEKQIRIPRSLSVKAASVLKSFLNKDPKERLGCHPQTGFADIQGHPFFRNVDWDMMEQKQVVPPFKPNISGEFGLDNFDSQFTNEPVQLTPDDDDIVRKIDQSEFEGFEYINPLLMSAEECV
Conditions: at 0.1 µM.

The target of test [13] is T2, Protein kinase C iota type (Homo sapiens). Particulars: at 1 µM.
The target of test [14] is Protein kinase C theta type (Homo sapiens) (UniProt Q04759). Conditions: at 0.1 µM.
Protein kinase C theta type (Homo sapiens), sequence (Q04759 whole entry, looked up): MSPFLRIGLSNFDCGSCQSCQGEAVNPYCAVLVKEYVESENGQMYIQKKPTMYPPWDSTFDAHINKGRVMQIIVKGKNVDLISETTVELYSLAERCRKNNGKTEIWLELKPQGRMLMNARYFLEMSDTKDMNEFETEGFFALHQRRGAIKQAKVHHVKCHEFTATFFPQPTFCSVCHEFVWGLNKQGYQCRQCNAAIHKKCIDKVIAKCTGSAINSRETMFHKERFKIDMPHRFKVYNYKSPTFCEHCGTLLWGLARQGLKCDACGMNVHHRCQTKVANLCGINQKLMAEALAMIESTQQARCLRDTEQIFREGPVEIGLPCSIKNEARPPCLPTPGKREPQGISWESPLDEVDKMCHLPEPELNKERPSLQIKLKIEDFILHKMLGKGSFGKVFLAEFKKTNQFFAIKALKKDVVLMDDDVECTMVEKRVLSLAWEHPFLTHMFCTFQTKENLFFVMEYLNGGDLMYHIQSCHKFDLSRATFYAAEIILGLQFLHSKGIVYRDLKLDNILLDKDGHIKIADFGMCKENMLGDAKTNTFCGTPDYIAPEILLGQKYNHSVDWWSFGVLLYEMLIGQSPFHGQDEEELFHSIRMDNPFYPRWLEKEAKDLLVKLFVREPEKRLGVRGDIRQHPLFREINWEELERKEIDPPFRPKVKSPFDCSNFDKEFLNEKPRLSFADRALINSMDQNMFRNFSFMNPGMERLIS
For test [15] the target is unchanged. Particulars: at 1 µM.
The target in test [16] is Protein kinase C beta type (Homo sapiens) (UniProt P05771). Particulars: at 0.1 µM. This is another data set of the same source.
Test [17] shares this target. Particulars: at 1 µM. This is another data set of the same source.
Test [18] has as its target T3, Serine/threonine-protein kinase D1 (Homo sapiens) (UniProt Q15139).
T3 sequence (whole entry): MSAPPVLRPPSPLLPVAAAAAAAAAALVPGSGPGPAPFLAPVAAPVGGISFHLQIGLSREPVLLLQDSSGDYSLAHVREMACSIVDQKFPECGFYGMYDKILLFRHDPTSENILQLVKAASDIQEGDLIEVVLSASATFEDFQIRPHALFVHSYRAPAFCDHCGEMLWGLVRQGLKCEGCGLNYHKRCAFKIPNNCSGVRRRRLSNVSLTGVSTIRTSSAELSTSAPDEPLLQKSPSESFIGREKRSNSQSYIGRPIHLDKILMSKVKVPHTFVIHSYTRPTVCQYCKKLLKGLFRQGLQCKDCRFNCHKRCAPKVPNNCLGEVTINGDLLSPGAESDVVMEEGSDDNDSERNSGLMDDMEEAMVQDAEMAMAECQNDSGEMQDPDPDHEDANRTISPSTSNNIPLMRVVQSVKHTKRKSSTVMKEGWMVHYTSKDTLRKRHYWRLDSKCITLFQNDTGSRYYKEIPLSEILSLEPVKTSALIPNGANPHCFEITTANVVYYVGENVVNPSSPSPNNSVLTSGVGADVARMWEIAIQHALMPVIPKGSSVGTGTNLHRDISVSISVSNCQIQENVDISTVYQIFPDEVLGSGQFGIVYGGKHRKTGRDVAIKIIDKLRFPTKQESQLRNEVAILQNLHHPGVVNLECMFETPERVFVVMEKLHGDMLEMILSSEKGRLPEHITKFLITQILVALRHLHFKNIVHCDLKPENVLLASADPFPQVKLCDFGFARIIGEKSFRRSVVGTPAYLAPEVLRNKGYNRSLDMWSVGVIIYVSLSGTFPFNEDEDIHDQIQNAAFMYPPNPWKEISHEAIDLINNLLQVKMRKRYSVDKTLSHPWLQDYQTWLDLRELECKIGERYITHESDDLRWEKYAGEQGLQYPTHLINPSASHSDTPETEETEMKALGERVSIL
Particulars: at 0.1 µM.

Test [19] has as its target T3, Serine/threonine-protein kinase D1 (Homo sapiens). Particulars: at 1 µM.
Test [20] addresses T4, Serine/threonine-protein kinase D2 (Homo sapiens) (UniProt Q9BZL6).
T4 sequence (whole entry): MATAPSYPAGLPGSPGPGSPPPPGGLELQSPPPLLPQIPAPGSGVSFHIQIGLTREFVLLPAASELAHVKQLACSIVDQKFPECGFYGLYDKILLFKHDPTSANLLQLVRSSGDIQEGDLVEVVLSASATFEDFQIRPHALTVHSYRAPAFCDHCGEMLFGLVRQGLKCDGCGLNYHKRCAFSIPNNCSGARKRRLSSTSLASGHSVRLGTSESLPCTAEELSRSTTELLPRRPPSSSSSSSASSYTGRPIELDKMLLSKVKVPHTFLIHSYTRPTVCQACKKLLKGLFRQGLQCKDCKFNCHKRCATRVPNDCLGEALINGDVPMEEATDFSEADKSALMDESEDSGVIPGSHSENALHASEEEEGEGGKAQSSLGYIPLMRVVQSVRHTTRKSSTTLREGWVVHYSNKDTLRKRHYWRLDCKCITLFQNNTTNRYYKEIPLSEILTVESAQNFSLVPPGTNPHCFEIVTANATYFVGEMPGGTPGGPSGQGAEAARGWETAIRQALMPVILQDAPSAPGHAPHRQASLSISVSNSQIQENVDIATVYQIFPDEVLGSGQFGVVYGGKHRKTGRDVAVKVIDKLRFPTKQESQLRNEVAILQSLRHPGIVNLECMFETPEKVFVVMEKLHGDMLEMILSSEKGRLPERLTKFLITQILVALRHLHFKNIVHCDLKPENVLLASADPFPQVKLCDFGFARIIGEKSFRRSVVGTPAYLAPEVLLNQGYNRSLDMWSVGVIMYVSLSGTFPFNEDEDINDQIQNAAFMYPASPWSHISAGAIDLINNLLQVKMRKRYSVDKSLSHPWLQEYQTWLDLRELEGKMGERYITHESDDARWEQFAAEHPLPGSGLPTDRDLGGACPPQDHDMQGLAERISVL
Conditions: at 0.1 µM.

The term inhibition denotes the drop in the measured response relative to a control, in per cent. `COc1cc2ncn(-c3cc(OCc4ccccc4Cl)c(C(N)=O)s3)c2cc1OC`: the inhibition is 7.8% in test [1]; -0.08% in [2]; -0.94% in test [3]; 0% in test [4]; 1.42% in test [5]; 0.65% in [6]. Also, the inhibition in test [7] was 0.68%; in test [8], 1.47%; in test [9] it was 2.19%; in [10], -0.07%; in [11], 2.36%; in test [12], 1.15%. Further, the inhibition was 0.82% in [13]; -0.26% in test [14]; 0.66% in [15]; 0.93% in test [16]; 0.76% in test [17]; 0.01% in test [18]. Also, the inhibition in test [19] is 0.57%; in test [20], -0.54%.

Consider `COc1cc(C=NNc2ncnc3c2cnn3-c2ccccc2)ccc1O`, for which the inhibition in test [1] is 3.92%; in test [2] it was 1.37%; in test [3] it was 1.88%; in [4], 0.49%; in test [5], 3.62%; in [6], 1.19%. Moreover, the inhibition in test [7] came out at 4.02%; in test [8] it was 3.68%; in test [9], 0.52%; in test [10] it was 1.8%; in test [11], 12.4%; in test [12] it was 1.32%. Also, the inhibition came to 5.26% in test [13]; 0.44% in test [14]; 0.62% in test [15]; 1.72% in [16]; 5.98% in test [17]; 1.65% in test [18]. Besides, the inhibition was found to be 3.18% in [19] and 1.16% in test [20].

Take `CC(C)=Cc1cccc2c1/C(=N/Nc1ccc(S(N)(=O)=O)cc1)C(=O)N2`: the inhibition in [1] was 10.4%; in [2], 0.47%; in test [3], 3.74%; in [4], 0.96%; in test [5], 1.29%; in [6] it was 0.26%. The inhibition in test [7] stood at 1.55%; in [8] it was 0.51%; in test [9], 2.14%; in [10], 1.44%; in test [11] it was 1.25%; in test [12] it was 0.62%. The inhibition was 0.09% in test [13]; 1.24% in [14]; 6.89% in test [15]; 0.32% in test [16]; 1.68% in test [17]; 2.84% in test [18]. Besides, the figures for the inhibition in test [19] and in [20] were 13.5% and -0.05%, respectively.

For `CCn1c(-c2nonc2N)nc2c(N3CCCC3)nccc21`, the inhibition is -1.76% in [1]; -0.34% in test [2]; 1.34% in test [3]; -0.23% in test [4]; 0.84% in test [5]; 0.38% in test [6]. The inhibition is 13.4% in test [7]; 1.82% in test [8]; 11.2% in [9]; -1.48% in [10]; 2.66% in [11]; 0.51% in test [12]. For the same molecule, the inhibition in test [13] was -0.25%; in test [14] it was -0.32%; in [15], 0.44%; in [16], -1.87%; in test [17] it was 2.46%; in test [18] it was -0.28%. Moreover, the inhibition in [19] is -0.14%; in test [20], -1.19%.

`O=C1NC(=O)C(c2ccc(Cl)cc2)=C1Nc1ccc(Cl)c(C(=O)O)c1`: the inhibition was 0.12% in test [1]; -1.8% in test [2]; -1.57% in [3]; -0.02% in test [4]; -0.11% in test [5]; -1.13% in test [6]. Besides, the inhibition is -0.89% in test [7]; -3.26% in test [8]; -3.28% in test [9]; 0.52% in [10]; 1.73% in test [11]; 0.12% in [12]. The inhibition in test [13] was 3.71%; in [14], -0.99%; in [15] it was -0.44%; in [16], -0.73%; in [17] it was 3.47%; in [18], -1.33%. Further, the results for the inhibition in [19] and in test [20] were 0.04% and -1.08%, respectively.

As for `CNC(=O)c1cncc(/C=C/c2c(Cl)cccc2Cl)c1`, the inhibition is 0.01% in test [1]; -1.08% in [2]; -1.47% in test [3]; -3.64% in test [4]; -2.28% in [5]; 0.07% in test [6]. The inhibition in test [7] stood at 0.23%; in [8], 3.81%; in test [9], 5.49%; in [10] it was 0.61%; in test [11] it was 1.44%; in test [12] it was 0.96%. Besides, the inhibition in [13] amounted to 0.96%; in test [14] it was 1.94%; in [15], 1.94%; in test [16], 0.86%; in [17], 1.27%; in [18], 2.34%. Also, the inhibition in [19] was 5%; in test [20] it was 1.54%.

With `CCn1c(-c2nonc2N)nc2ccncc21`, the inhibition in [1] was 2.45%; in [2], 0.35%; in [3] it was 1.02%; in [4], 0.39%; in test [5] it was 0.41%; in test [6] it was -0.82%. In addition, the inhibition is 1.95% in test [7]; 1.11% in [8]; 5.32% in [9]; -2.41% in [10]; 4.26% in test [11]; 0.76% in [12]. The inhibition is 1.92% in test [13]; -0.28% in test [14]; 0% in test [15]; -0.19% in test [16]; 0.57% in test [17]; 1.02% in test [18]. In addition, the inhibition in test [19] amounted to 3.26%; in test [20], 1.34%.
